Measured values as given in the supplement of paper PMC8007513.
Structures can show the parent of a compound that is named as a salt. ± gives the standard error. Hit rate of the full screen: of about 1,300 compounds, about 130 (10%) showed an effect of 50% or more. This excerpt belongs to a sample that is enriched for strong results.

System: Trichoderma virens ATCC 9645
Experiment: growth yield (OD600) with compound + IPBC relative to untreated control; higher = less growth inhibition
Conditions: compound concentration: 100 uM, IPBC concentration: 200 ng/ml
Procedure, shortened: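 Trichoderma virens ATCC 9645 spores from 7-day potato dextrose agar plates were suspended in potato dextrose broth at 15,000 spores ml^−1. Aliquots of 100 μl with library compounds at 100 μM final, with or without a co-applied biocide at 200 ng ml^−1, were grown in 96-well plates at 30 °C. OD600 was read at 40 h and 72 h on a BioTek EL800. Growth is expressed relative to the control without either agent, as means of duplicate screens.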

Structure (SMILES) | growth yield (40 h) [%] | growth yield (72 h) [%]
CC(C)Cc1ccc([C@H](C)C(=O)O)cc1 [S-(+)-ibuprofen] + CCCCNC(=O)OCC#CI [3-iodo-2-propynyl butylcarbamate (IPBC)] | 70.68 ± 0.16 | 96.7 ± 1.7
NCC(CC(=O)O)c1ccc(Cl)cc1 (racemic) [Baclofen (R,S)] + CCCCNC(=O)OCC#CI [3-iodo-2-propynyl butylcarbamate (IPBC)] | 96.1 ± 4 | 96.8 ± 3.2
NC[C@H]1O[C@H](O[C@H]2[C@H](O[C@@H]3O[C@H](CO)[C@@H](O)[C@H]3O)[C@@H](O)[C@H](N)C[C@@H]2N)[C@H](N)[C@@H](O)[C@@H]1O [Ribostamycin sulfate salt] + CCCCNC(=O)OCC#CI [3-iodo-2-propynyl butylcarbamate (IPBC)] | 91.5 ± 6.3 | 96.1 ± 3.4
CN(c1nccc(=O)[nH]1)C1CCN(c2nc3ccccc3n2Cc2ccc(F)cc2)CC1 [Mizolastine] + CCCCNC(=O)OCC#CI [3-iodo-2-propynyl butylcarbamate (IPBC)] | 70.2 ± 3.2 | 88.1 ± 4.8
CCN(CC)C(=O)/C(C#N)=C/c1cc(O)c(O)c([N+](=O)[O-])c1 [Entacapone] + CCCCNC(=O)OCC#CI [3-iodo-2-propynyl butylcarbamate (IPBC)] | 88 ± 0.64 | 80.4 ± 1.4
CC[C@H]1OC(=O)[C@H](C)[C@@H](O[C@H]2C[C@@](C)(OC)[C@@H](O)[C@H](C)O2)[C@H](C)[C@@H](O[C@@H]2O[C@H](C)C[C@H](N(C)C)[C@H]2O)[C@](C)(O)C[C@@H](C)/C(=N\OCOCCOC)[C@H](C)[C@@H](O)[C@]1(C)O [Roxithromycin] + CCCCNC(=O)OCC#CI [3-iodo-2-propynyl butylcarbamate (IPBC)] | 97.2 ± 9.5 | 96.4 ± 4.3
c1ccc(CN(CC2=NCCN2)c2ccccc2)cc1 [Antazoline hydrochloride] + CCCCNC(=O)OCC#CI [3-iodo-2-propynyl butylcarbamate (IPBC)] | 82.76 ± 0.79 | 94.28 ± 0.94
O=C(Oc1cccc2cccnc12)c1ccccc1 [Benzoxiquine] + CCCCNC(=O)OCC#CI [3-iodo-2-propynyl butylcarbamate (IPBC)] | 36.4 ± 0.48 | 65.5 ± 0.73
C#C[C@]1(O)CC[C@H]2[C@@H]3CCC4=CC(=O)CC[C@]4(C)[C@H]3CC[C@@]21C [Ethisterone] + CCCCNC(=O)OCC#CI [3-iodo-2-propynyl butylcarbamate (IPBC)] | 105 ± 2.7 | 105 ± 3.2
Cc1cccn2c(=O)c(-c3nnn[nH]3)cnc12 [Pemirolast potassium] + CCCCNC(=O)OCC#CI [3-iodo-2-propynyl butylcarbamate (IPBC)] | 72.7 ± 1.9 | 84.4 ± 2
CC(C)(C)NC[C@H](O)COc1cccc2c1CCCC2=O [(-) -Levobunolol hydrochloride] + CCCCNC(=O)OCC#CI [3-iodo-2-propynyl butylcarbamate (IPBC)] | 97.8 ± 16 | 99.2 ± 11
O=C1CN(/N=C/c2ccc(-c3ccc([N+](=O)[O-])cc3)o2)C(=O)N1 [Dantrolene sodium salt] + CCCCNC(=O)OCC#CI [3-iodo-2-propynyl butylcarbamate (IPBC)] | 103 ± 3.8 | 104 ± 3.1
CC(C)(C)c1ccc(C(O)CCCN2CCC(C(O)(c3ccccc3)c3ccccc3)CC2)cc1 (stereo not drawn) [Terfenadine] + CCCCNC(=O)OCC#CI [3-iodo-2-propynyl butylcarbamate (IPBC)] | 47.2 ± 9.1 | 90.09 ± 0.73
NC[C@@H]1O[C@@H](O[C@H]2[C@H](O)[C@@H](O[C@H]3O[C@H](CO)[C@@H](O)[C@H](N)[C@H]3O)[C@H](N)C[C@@H]2N)[C@@H](O)[C@H](O)[C@H]1O [Kanamycin A sulfate] + CCCCNC(=O)OCC#CI [3-iodo-2-propynyl butylcarbamate (IPBC)] | 87.2 ± 9.4 | 93.4 ± 4.7
C=CC1=C(C(=O)O)N2C(=O)[C@@H](NC(=O)/C(=N\OCC(=O)O)c3csc(N)n3)[C@H]2SC1 [Cefixime] + CCCCNC(=O)OCC#CI [3-iodo-2-propynyl butylcarbamate (IPBC)] | 104.8 ± 0.64 | 103
CC(C)NCC(O)COc1ccc(CCOCC2CC2)cc1 (stereo not drawn) [Betaxolol hydrochloride] + CCCCNC(=O)OCC#CI [3-iodo-2-propynyl butylcarbamate (IPBC)] | 90.2 ± 11 | 99.4 ± 4.2
NC(=O)c1cccnc1 [Nicotinamide] + CCCCNC(=O)OCC#CI [3-iodo-2-propynyl butylcarbamate (IPBC)] | 106 ± 4.8 | 101.4 ± 0.94
Cn1c(=O)c2c(ncn2CC(=O)O)n(C)c1=O [Acefylline] + CCCCNC(=O)OCC#CI [3-iodo-2-propynyl butylcarbamate (IPBC)] | 90.1 ± 2.1 | 91.1 ± 2
CC1=Nc2ccc(Cl)cc2S(=O)(=O)N1 [Diazoxide] + CCCCNC(=O)OCC#CI [3-iodo-2-propynyl butylcarbamate (IPBC)] | 97.4 ± 4 | 100.8 ± 0.94
Fc1ccc([C@@H]2CCNC[C@H]2COc2ccc3c(c2)OCO3)cc1 [Paroxetine Hydrochloride] + CCCCNC(=O)OCC#CI [3-iodo-2-propynyl butylcarbamate (IPBC)] | 68 ± 4.8 | 92.5 ± 2.5

Structure (SMILES) | growth yield (40 h) [%] | growth yield (72 h) [%]
Clc1cc(Cl)c(OCC#CI)cc1Cl [Haloprogin] + CCCCNC(=O)OCC#CI [3-iodo-2-propynyl butylcarbamate (IPBC)] | 5.24 ± 0.48 | 2.83 ± 1.6
c1ccc(C2CN3CCSC3=N2)cc1 (stereo not drawn) [Tetramisole hydrochloride] + CCCCNC(=O)OCC#CI [3-iodo-2-propynyl butylcarbamate (IPBC)] | 87.8 ± 9.1 | 93.1 ± 4.8
COc1cc(C)nc(-n2nc(C)cc2OC)n1 [Epirizole] + CCCCNC(=O)OCC#CI [3-iodo-2-propynyl butylcarbamate (IPBC)] | 92.3 ± 7.5 | 101 ± 6.2
OC(c1ccccc1)(c1ccccc1)C1CCNCC1 [Azacyclonol] + CCCCNC(=O)OCC#CI [3-iodo-2-propynyl butylcarbamate (IPBC)] | 80.06 ± 0.32 | 91.2 ± 1.5
CC(C)(C(=O)O)c1ccc(C(O)CCCN2CCC(C(O)(c3ccccc3)c3ccccc3)CC2)cc1 (stereo not drawn) [Fexofenadine hydrochloride] + CCCCNC(=O)OCC#CI [3-iodo-2-propynyl butylcarbamate (IPBC)] | 89.3 ± 5.4 | 95.5 ± 7.2
COc1ccc(CCN2CCC(Nc3nc4ccccc4n3Cc3ccc(F)cc3)CC2)cc1 [Astemizole] + CCCCNC(=O)OCC#CI [3-iodo-2-propynyl butylcarbamate (IPBC)] | 5.08 | 4.3 ± 0.32
CC(C(=O)O)c1ccc2c(c1)[nH]c1ccc(Cl)cc12 (stereo not drawn) [Carprofen] + CCCCNC(=O)OCC#CI [3-iodo-2-propynyl butylcarbamate (IPBC)] | 33.2 ± 0.16 | 68.3 ± 1.1
COc1ccc(C(CN(C)C)C2(O)CCCCC2)cc1 (stereo not drawn) [Venlafaxine] + CCCCNC(=O)OCC#CI [3-iodo-2-propynyl butylcarbamate (IPBC)] | 85.6 ± 4.3 | 89 ± 3
CC(C(=O)O)c1ccc(C(=O)c2cccs2)cc1 (stereo not drawn) [Suprofen] + CCCCNC(=O)OCC#CI [3-iodo-2-propynyl butylcarbamate (IPBC)] | 86.6 ± 14 | 89.1 ± 8.6
O=C(O)c1cccnc1 [Niacin] + CCCCNC(=O)OCC#CI [3-iodo-2-propynyl butylcarbamate (IPBC)] | 105 ± 1.9 | 102.8 ± 0.84
CC(=O)Oc1ccccc1C(=O)Oc1ccccc1C(=O)O [Acetylsalicylsalicylic acid] + CCCCNC(=O)OCC#CI [3-iodo-2-propynyl butylcarbamate (IPBC)] | 85 ± 1.8 | 89.7 ± 2.2
C=CCN1CCCC1CNC(=O)c1cc2nn[nH]c2cc1OC (stereo not drawn) [Alizapride hydrochloride] + CCCCNC(=O)OCC#CI [3-iodo-2-propynyl butylcarbamate (IPBC)] | 111.5 ± 0.32 | 107
Cc1ccc(C(=O)c2cc(O)c(O)c([N+](=O)[O-])c2)cc1 [Tolcapone] + CCCCNC(=O)OCC#CI [3-iodo-2-propynyl butylcarbamate (IPBC)] | 47.5 ± 3.3 | 56 ± 2.7
CCCCC(CC)CNC(=N)NC(=N)NCCCCCCNC(=N)NC(=N)NCC(CC)CCCC (stereo not drawn) [Alexidine dihydrochloride] + CCCCNC(=O)OCC#CI [3-iodo-2-propynyl butylcarbamate (IPBC)] | 2.5415 ± 3.6e-15 | 2.94 ± 0.21
OC(CNCC(O)C1CCc2cc(F)ccc2O1)C1CCc2cc(F)ccc2O1 (stereo not drawn) [Nebivolol hydrochloride] + CCCCNC(=O)OCC#CI [3-iodo-2-propynyl butylcarbamate (IPBC)] | 11.3 ± 4.3 | 63.7 ± 18
Clc1ccc(Cn2c(CN3CCCC3)nc3ccccc32)cc1 [Clemizole hydrochloride] + CCCCNC(=O)OCC#CI [3-iodo-2-propynyl butylcarbamate (IPBC)] | 73.5 ± 1.4 | 98.5 ± 1.4
O=C(O)CNC(=O)C(CS)Cc1ccccc1 (stereo not drawn) [Thiorphan] + CCCCNC(=O)OCC#CI [3-iodo-2-propynyl butylcarbamate (IPBC)] | 88.16 ± 0.48 | 90
C[C@@H](CN1CC(=O)NC(=O)C1)N1CC(=O)NC(=O)C1 [Dexrazoxane hydrochloride] + CCCCNC(=O)OCC#CI [3-iodo-2-propynyl butylcarbamate (IPBC)] | 109.4 ± 0.48 | 106 ± 4.2
C/C(=C(\CCOP(=O)(O)O)SC(=O)c1ccccc1)N(C=O)Cc1cnc(C)nc1N [Benfotiamine] + CCCCNC(=O)OCC#CI [3-iodo-2-propynyl butylcarbamate (IPBC)] | 89.6 ± 4.1 | 90.3 ± 3.7
